A short description of test [1]: NCATS anti-infectives library activity on HEK293 viability as a counter-qHTS vs the C. elegans viability qHTS (AID 1745854). In outline:
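HEK293 cells, 1500 per well, exposed 24 hr at 37C in 5% CO2 to compounds in a 1:5 titration, up to 41.7 uM final. Viability read as CellTiter-Glo luminescence after 10 min at room temperature.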
(In general: qHTS replaces the single test concentration by a dilution series.)

Test [2] addresses Glutathione peroxidase 1 (Homo sapiens) (UniProt P07203). As to the kind of experiment: Primary qHTS Assay for Inhibitors of Recombinant Selenoprotein Glutathione Peroxidase 1 (GPX1) (AID 1845191). Note: nearly all actives have a fitted effect of over 65% in size. Note: potency is the fitted concentration of half-maximal effect. In outline:
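GR-coupled assay: compounds preincubated 30 min at room temperature with GPX1, then reaction started with CHP; final 10 nM GPX1, 1 mM GSH, 0.5 mM CHP, 0.5 mM NADPH, 100 nM GR, 0.01% BSA, pH 7.5 Tris buffer. NADPH fluorescence (340/450 nm) read at 0 and 15 min.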

For test [3], the target named is Phenylethanolamine N-methyltransferase (Homo sapiens) (UniProt P11086). Nature of the test: Confirmatory Screen for Target Class Profiling of Small Molecule Inhibitors of Methyltransferases (AID 1745852). To be noted: MTase-Glo luminescence, SAH detection, recombinant enzyme; measured here: PNMT max response; stronger effect = lower value.
Test [4] can be described thus: NCATS anti-infectives library activity on the primary C. elegans qHTS viability assay (AID 1745855; calls by dose curve; note: potency is the fitted concentration of half-maximal effect). Summed up:
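Viability is taken from GFP fluorescence of PE254-GFP-FLuc C. elegans imaged by laser cytometry over 7 days. Ten L1 worms per well grow at 21 °C on TOP10 E. coli capsules with titrated compound; levamisole marks toxicity.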

The nature of test [5]: Viability counterscreen for antagonist of constitutive androstane receptor (CAR) against the NCATS DSHEA and TCM libraries (AID 1794837).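 Note: compound exposure lasted 24 h before viability reading.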 Summed up: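 Fluorescence from CellTiter-Fluor reports live-cell protease activity in HepG2-CYP2B6-hCAR cells treated for 24 h with substances alongside 48 uM CITCO.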
For orientation: Counterscreens check selectivity or assay interference.

Test [6] concerns the target Nuclear receptor subfamily 1 group I member 3 (Homo sapiens) (UniProt Q14994). As to the kind of experiment: Primary qHTS for agonist of constitutive androstane receptor (CAR) against the NCATS DSHEA and TCM libraries (AID 1794839).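 Note: HepG2 cells expressing human CAR with a CYP2B6 reporter plus PK11195 antagonist; luciferase reporter luminescence read with ONE-Glo.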 In outline:
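Cells stably carrying hCAR and a CYP2B6 reporter (HepG2 background) are seeded and allowed 5 h to adhere. Substances at multiple concentrations are added alongside 0.75 µM PK11195, and luciferase signal is measured after 24 h.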

In test [7] the target is Metallo-beta-lactamase type 2 (Klebsiella pneumoniae) (UniProt C7C422). As to the kind of experiment: qHTS to identify inhibitors of the New Delhi Metallo-beta-lactamase (NDM): assay validation screen against the NCATS LOPAC Collection (AID 1794843). Note: series mostly up to about 38 µM. Summed up: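 Absorbance at 485 nm from nitrocefin turnover (50 uM solution added), read at plateau, gives the read-out. Compounds in DMSO were incubated first with 2 nM final NDM-1 in pH 7.0 HEPES buffer containing 1 uM ZnSO4 and 0.01% Tween20.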

Results filed as inconclusive are left out. Entries that show only a call come without a potency. Calls of active or inactive are those of the source. Unless noted, calls come from the whole dose curve; as a rule, active = well fitted curve in the direction sought with a large enough effect; inconclusive = small, poorly fitted or top-dose-only effect, or another doubt; inactive = no such curve, though single readings can be large; an effect the other way counts as inactive or inconclusive.

The record followed here is PubChem BioAssay (NCATS).

Glutathione peroxidase 1 (Homo sapiens), sequence (P07203 whole entry, looked up): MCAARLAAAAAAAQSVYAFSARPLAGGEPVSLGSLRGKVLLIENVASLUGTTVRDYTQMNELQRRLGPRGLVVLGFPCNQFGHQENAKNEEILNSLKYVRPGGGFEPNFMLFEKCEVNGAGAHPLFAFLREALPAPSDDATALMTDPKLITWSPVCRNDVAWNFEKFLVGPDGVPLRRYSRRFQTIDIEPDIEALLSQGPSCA
Metallo-beta-lactamase type 2 (Klebsiella pneumoniae), sequence (C7C422 whole entry, looked up): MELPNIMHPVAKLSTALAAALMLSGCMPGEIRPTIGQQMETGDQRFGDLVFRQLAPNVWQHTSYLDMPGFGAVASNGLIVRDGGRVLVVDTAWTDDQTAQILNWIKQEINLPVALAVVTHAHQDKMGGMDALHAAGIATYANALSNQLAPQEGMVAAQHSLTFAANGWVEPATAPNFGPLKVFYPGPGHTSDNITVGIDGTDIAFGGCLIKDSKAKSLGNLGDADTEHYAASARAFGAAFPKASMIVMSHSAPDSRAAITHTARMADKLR
Nuclear receptor subfamily 1 group I member 3 (Homo sapiens), sequence (Q14994 whole entry, looked up): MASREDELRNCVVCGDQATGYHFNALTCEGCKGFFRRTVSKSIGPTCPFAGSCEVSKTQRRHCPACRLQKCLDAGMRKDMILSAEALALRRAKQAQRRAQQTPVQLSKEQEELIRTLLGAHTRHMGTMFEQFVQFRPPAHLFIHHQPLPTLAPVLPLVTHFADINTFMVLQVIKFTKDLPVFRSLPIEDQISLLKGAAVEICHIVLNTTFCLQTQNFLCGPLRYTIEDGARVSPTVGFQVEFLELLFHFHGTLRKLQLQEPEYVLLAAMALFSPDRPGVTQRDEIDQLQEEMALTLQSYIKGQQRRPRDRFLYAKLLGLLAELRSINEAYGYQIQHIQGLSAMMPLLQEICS
Phenylethanolamine N-methyltransferase (Homo sapiens), sequence (P11086 whole entry, looked up): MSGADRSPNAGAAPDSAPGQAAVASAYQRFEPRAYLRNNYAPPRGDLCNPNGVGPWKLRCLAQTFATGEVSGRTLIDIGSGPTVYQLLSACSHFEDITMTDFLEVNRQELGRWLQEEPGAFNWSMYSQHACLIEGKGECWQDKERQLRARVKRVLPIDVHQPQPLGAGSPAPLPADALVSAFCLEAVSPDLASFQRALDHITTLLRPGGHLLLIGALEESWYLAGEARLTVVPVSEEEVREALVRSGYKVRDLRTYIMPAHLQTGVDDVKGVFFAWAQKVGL

For `CNC(=O)c1c(-c2ccc(F)cc2)oc2cc(N(CCO)S(C)(=O)=O)c(C3CC3)cc12`, the outcome in test [1] is “inactive”. The Potency result in test [2] was “inactive”.
As for `CCN1CCC(n2cc(CNc3cc(Cl)c4ncc(C#N)c(Nc5ccc(F)c(Cl)c5)c4c3)nn2)CC1`, in test [3], the activity was -91.4%. Moreover, the Potency in test [2] is 1.15 µM (active).
Turning to `COc1cc2c(cc1Cc1cccc(Cl)c1F)c(=O)c(C(=O)O)cn2[C@H](CO)C(C)C`, in test [1], the outcome was “inactive”. The Potency entry in test [2] was “inactive”.
Take `CNC(=O)[C@H](Cc1ccccc1)NC(=O)[C@H](CC(C)C)[C@H](CSc1cccs1)C(=O)NO`: in test [1], the outcome was “inactive”. In test [2], the Potency result was “inactive”.
Regarding `Nc1ncnc2c1ncn2[C@@H]1O[C@H](CO)[C@@H](O)[C@@H]1O`, the outcome in test [1] is “inactive”. In test [2], the Potency entry was “inactive”.
Regarding `CC(=O)Nc1cccc(-n2c(=O)n(C3CC3)c(=O)c3c(Nc4ccc(I)cc4F)n(C)c(=O)c(C)c32)c1`, in test [4], the Potency is 2.3 µM (active).
Take `CC(C)(F)C[C@H](N[C@@H](c1ccc(-c2ccc(S(C)(=O)=O)cc2)cc1)C(F)(F)F)C(=O)NC1(C#N)CC1`: the outcome in test [1] was “inactive”. Further, in test [2], the Potency entry was “inactive”.
In the case of `OC[C@H]1O[C@@H](OCCc2ccc(O)cc2)[C@H](O)[C@@H](O)[C@H]1O`, the outcome in test [5] and in test [6] was “inactive” each time.
In the case of `C=CCc1cccc(C=NNC(=O)CN2CCN(Cc3ccccc3)CC2)c1O`, the outcome in test [7] was “inactive”.
In the case of `CC(C)(OCc1nn(Cc2ccccc2)c2ccccc12)C(=O)O`, the Potency entry in test [2] was “inactive”.
On to `CC[C@@H]([C@H](C)O)n1ncn(-c2ccc(N3CCN(c4ccc(OCC5CO[C@@](Cn6cncn6)(c6ccc(F)cc6F)C5)cc4)CC3)cc2)c1=O` (some centres not stated), for which, in test [2], the Potency entry was “inactive”.
Still for that read-out and setting: the same measure for `N#Cc1ccc(Oc2ccc3c(c2)COB3O)cc1`: “inactive”; for `CSc1cccc(Nc2ncc3cc(-c4c(Cl)cccc4Cl)c(=O)n(C)c3n2)c1`: “inactive”.
The same measure, in the same setting: the same measure for `Cc1cc(OCCCS(C)(=O)=O)cc(C)c1-c1cccc(COc2ccc3c(c2)OC[C@H]3CC(=O)O)c1`: “inactive”.
Still for that read-out and setting: the same measure for `O=C(CC12CC3CC(CC(C3)C1)C2)Nc1cccc2nc(NCCNCCO)ccc12`: “inactive”; for `CC(C)C[C@@H](N)[C@H](O)C(=O)N[C@H](C(=O)N[C@H](C(=O)N[C@@H](CC(=O)O)C(=O)O)C(C)C)C(C)C`: “inactive”; for `O=C(O)Cc1cccc(OCCCN(Cc2cccc(C(F)(F)F)c2Cl)CC(c2ccccc2)c2ccccc2)c1`: “inactive”.
As to `COC(=O)Nc1ccc(-c2nc(N3CCOCC3)c3cnn(C4CCN(C(=O)OC)CC4)c3n2)cc1`, in test [2], the Potency result was “inactive”.
Same read-out and setting: the value for `COc1cc2nccc(Oc3ccc(NC(=O)Nc4cc(C)on4)c(Cl)c3)c2cc1OC` was “inactive”.
Still for that read-out and setting: the value for `CCC[C@H](N[C@@H](C)C(=O)N1[C@@H]2CCCC[C@H]2C[C@H]1C(=O)O)C(=O)OCC` was “inactive”; that for `CC1=C(CC(=O)O)c2cc(F)ccc2C1=Cc1ccc(S(C)=O)cc1` (configuration not stated) was “inactive”; that for `O=C(O)CCNc1cc(N2CCc3ccccc3CC2)nc(-c2ccccn2)n1` was “inactive”.
The same measure, in the same setting: the same measure for `NC(=O)c1ccc(N(C(N)=O)c2c(F)cccc2F)nc1-c1ccc(F)cc1F`: “inactive”.
Consider `CCCCn1c(=O)n(Cc2ccccc2F)c(=O)c2[nH]c(Cc3ccc(NC(C)=O)cc3)nc21`, for which the Potency entry in test [2] was “inactive”.
Same read-out and setting: the same measure for `C=CC(=O)Nc1cccc(Sc2nc(Nc3ccc(N4CCN(C)CC4)cc3)ncc2Cl)c1`: “inactive”.
Still for that read-out and setting: the same measure for `CC[C@H](CC#N)OC(=O)N[C@@H](C)c1cccc(NC(=O)Nc2ccc(-c3cnco3)c(OC)c2)c1`: “inactive”.
On the same count and under the same terms, the same measure for `Cc1cccc(-c2[nH]c(C(C)(C)C)nc2-c2ccc3c(c2)OCO3)n1`: “inactive”.
Regarding `CCN1CCN(c2ccc(Nc3cc(N(C)C(=O)Nc4c(Cl)c(OC)cc(OC)c4Cl)ncn3)cc2)CC1`, the Potency entry in test [2] was “inactive”.
On the same count and under the same terms, the value for `COc1cc(Nc2nc3ccccc3nc2NS(=O)(=O)c2ccc(NC(=O)c3ccc(C)c(OC)c3)cc2)cc(OC)c1` was “inactive”; that for `CC1=C(C(=O)Nc2cc3cn[nH]c3cc2F)C(c2ccc(C(F)(F)F)cc2)CC(=O)N1` (configuration not stated) was “inactive”; that for `C[C@@H]1CCO[C@H]2Cn3cc(C(=O)NCc4ccc(F)cc4F)c(=O)c(O)c3C(=O)N12` was “inactive”.
Consider `COc1cc2ncn(-c3cc(OCc4ccccc4S(C)(=O)=O)c(C#N)s3)c2cc1OC`, for which, in test [2], the Potency entry was “inactive”.
On to `Cc1cccc(Nc2nc(N[C@@H]3CCCC[C@H]3N)ncc2C(N)=O)c1`, for which, in test [2], the Potency entry was “inactive”.
As for `Cc1cc(C(C)Nc2ccccc2)c2nc(N3CCOCC3)cc(=O)n2c1` (configuration not stated), the Potency entry in test [2] was “inactive”.
Same read-out and setting: the same measure for `Cc1cc(NC(=O)Nc2ccc(N(C)C)cc2)c2cc(F)cc(F)c2n1`: “inactive”; for `COc1ccc(CCC(=O)Nc2nc3ccc(Cl)cc3s2)cc1OC`: “inactive”; for `COc1cc2ncnc(Nc3cc(Br)c(O)c(Br)c3)c2cc1OC`: “inactive”.
The same measure, in the same setting: the same measure for `CCCCc1ccc(NS(=O)(=O)c2ccc(C)c(C(=O)N3CCN(c4cccc(C)c4C)CC3)c2)cc1`: “inactive”.
Turning to `CN(C)CCOc1cc(-c2cn[nH]c2)ccc1NC(=O)C1COc2ccccc2O1` (configuration not stated), in test [2], the Potency result was “inactive”.
The same measure, in the same setting: the value for `CC1(C)CC(=O)c2c(C(F)(F)F)nn(-c3ccc(C(N)=O)c(NC4CCC(O)CC4)c3)c2C1` (configuration not stated) was “inactive”.
With `COc1cccc(OC)c1-c1cc(C(=O)NC2(C(=O)O)C3CC4CC(C3)CC2C4)nn1-c1ccnc2cc(Cl)ccc12` (configuration not stated), the Potency result in test [2] was “inactive”.
Same read-out and setting: the same measure for `Clc1ccc(COC(Cn2ccnc2)c2ccc(Cl)cc2Cl)c(Cl)c1` (configuration not stated): “inactive”; for `CCC(C)SSc1ncc[nH]1` (configuration not stated): “inactive”.
Same read-out and setting: the same measure for `Cc1ccccc1C(C(=O)NC1CCCCC1)N(C(=O)CNc1ccc(C#N)cc1)c1cccc(F)c1` (configuration not stated): “inactive”; for `C[C@@H](O[C@H]1OCCN(Cc2n[nH]c(=O)[nH]2)[C@@H]1c1ccc(F)cc1)c1cc(C(F)(F)F)cc(C(F)(F)F)c1`: “inactive”.
